# HepG2 tox – qHTS for Inhibitors of TGF-b: Cytotox Counterscreen. HepG2 CAGA-GFP viability, ATP luminescence, 18 h. Potency, µM (titrated, usually from 46.1 µM), inactives show top-dose activity change, negative = cytotoxicity, actives largely listed as cytotoxic. 410,000 tested, 0.76% active. AID 588856, 2011
#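 CellTiter-Glo luminescence gave cytotoxicity after 18 hours at 37 degrees C. The cells were HepG2 CAGA-GFP in 1% FBS DMEM, stimulated with 500 pg/mL TGF-beta after compound addition. %Activity was normalised to no-cell wells (complete cell-killing) and DMSO (no toxicity), and curves were fitted and classified.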
# TGFb inhibitor – qHTS for Inhibitors of TGF-b | HepG2 CAGA-GFP TGF-b/SMAD3 reporter, GFP fluorescence, 18 h; TGF-beta stimulated, 500 pg/mL final | Potency, µM (series often up to 46.1 µM), for inactives: at the top dose activity, negative = inhibition, hits mostly inhibitors | 410,000 tested, 1.2% active | AID 588855, 2011; further: on the % scale 0 is the no-effect control and ±100 the full control effect; nearly all actives have a fitted effect of over 65% in size
#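 GFP signal (ex488/em500-530) from TGF-beta-stimulated HEPG2 CAGA-GFP cells, 500 pg/mL final, 18 h at 37 degrees C in DMEM plus 1% FBS, normalized to unstimulated and DMSO-stimulated controls.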
# ATXN viability – Viability Counterscreen for Primary qHTS for Inhibitors of ATXN expression. S2 cells (HEK-293 line with an ATXN2-luciferase reporter) viability, CellTiter-Fluor protease fluorescence, 24 h. AID 651635, 2014. Potency, µM (top dose mostly 56.7 µM), hits mostly cytotoxic. 400,000 tested, 0.49% active; further: nearly all actives have a fitted effect of over 40% in size
# TDP1 cell noCPT – qHTS for Inhibitors of human tyrosyl-DNA phosphodiesterase 1 (TDP1): qHTS in cells in absence of CPT; DT40 Tdp1-/- hTDP1 cells, no CPT, ATP luminescence, 48 h; Potency, µM (highest dose often 46.2 µM), inactives show top-dose activity change, negative = growth inhibition, actives largely listed as inhibitors; 420,000 tested, 15% active; further: on the % scale 0 is the no-effect control and ±100 the full control effect; nearly all actives have a fitted effect of over 55% in size
#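 Compound effects on proliferation are scored in DT40 Tdp1-/-;hTDP1 cells in the absence of CPT. ATP levels (CellTiter-Glo luminescence) are recorded after a ≥48 hr, 37 °C incubation.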
# TDP1 cell CPT – qHTS for Inhibitors of human tyrosyl-DNA phosphodiesterase 1 (TDP1): qHTS in cells in presence of CPT | Potency, µM (series often up to 46.2 µM), inactives show top-dose activity change, negative = growth inhibition, most hits filed as inhibitors | chicken DT40 Tdp1-/-;hTDP1 cells + 20 nM CPT, ATP luminescence, 48 h | AID 686979, 2013 | 420,000 tested, 12% active; further: on the % scale 0 is the no-effect control and ±100 the full control effect; nearly all actives have a fitted effect of over 55% in size
#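 Chicken DT40 Tdp1-/- cells complemented with human TDP1, 400 cells/well, exposed to compounds plus 20 nM camptothecin for at least 48 h at 37 C; viability read as ATP content by CellTiter-Glo luminescence.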
# ATXN2 expr inh – Primary qHTS for Inhibitors of ATXN expression; HEK-293 ATXN2-luciferase reporter, luminescence, 24 h; Potency, µM (highest dose often 57 µM), without a hit: at the top dose activity change, negative = inhibition, most hits filed as inhibitors; 360,000 tested, 0.72% active; AID 1745845, 2022; further: on the % scale 0 is the no-effect control and ±100 the full control effect; nearly all actives have a fitted effect of over 55% in size
#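 ATXN2-luciferase reporter cells (luciferase flanked by upstream and downstream ATXN2 gene portions) were treated 24 h at 37 °C with compounds at up to 57 uM. SteadyGlo luminescence gave expression; GF-AFC fluorescence gave viability.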
# * = called active by the depositor; i = inactive; ? = inconclusive; . = not tested or not shown; [ ] = remark or other dose. Only some compounds are listed: those with a hit (about 17% of all), similar ones and a draw of the others. The call rests on the fitted dose curve; in most records, active means well fitted curve in the direction sought with a large enough effect; inconclusive means small, poorly fitted or top-dose-only effect, or another doubt; inactive means no such curve, though single readings can be large; an effect the other way counts as inactive or inconclusive. Potency means the concentration at half of the fitted maximal effect.
SMILES,HepG2 tox,TGFb inhibitor,ATXN viability,TDP1 cell noCPT,TDP1 cell CPT,ATXN2 expr inh
CC1CCc2sc(C(=O)NCc3ccccn3)cc2C1 (centres undefined),-2%,3%,i,16µM*,18µM*,47%
Cc1sc2nc(-c3ccccn3)[nH]c(=O)c2c1-c1ccccc1,-12%,?,.,10µM*,9.2µM*,17%[11.3 µM]
COc1ccc(S(=O)(=O)NC2CCN(Cc3ccccc3)CC2)cc1NC(C)=O,-5%,2%,i,-30%,-28%,-3%
CCN(C(=O)CSc1nc2ccccc2n1CC(=O)NCc1ccc(OC)cc1)c1ccccc1,-14%,2%,i,23µM*,?,5%
COc1ccc(C(=O)/C=C/c2cn(CC(O)CN(CC(C)C)CC(C)C)c3ccccc23)cc1 (centres undefined),-19%,-6%,.,16µM*,15µM*,17%
COc1ccc(C(=O)N[C@H](C(=O)Nc2sccc2C(N)=O)C(C)C)cc1,-14%,-12%,i,?,?,0%
NNC(=O)c1sccc1OCc1cccc(C(F)(F)F)c1,0%,2%,i,?,21µM*,-14%
CS(=O)(=O)N1N=C(c2ccccc2)CC1c1ccc2nccnc2c1 (centres undefined),10%,3%,i,26µM*,?,12%
Cc1c(NC(=O)c2cccc(-c3cc4ccccc4oc3=O)c2)cccc1-c1nc2ncccc2o1,-12%,-6%,?,21µM*,26µM*,11%
CN(C)C(=O)CCc1ccc2c3c([nH]c2c1)[C@]1(CCC2CCCC2)[C@@H](C(=O)N2CCOCC2)C[C@H](CC(=O)NCc2cccc(C(F)(F)F)c2)C(=O)N1CC3,-59%,11µM*,.,15µM*,21µM*,?
CCOc1ccccc1NC(=O)c1cc(S(=O)(=O)N2CCOCC2)ccc1C,-22%,-11%,i,-16%,-25%,-7%
CCc1cc(=O)[nH]c(SCc2nc(-c3ccc(C(F)(F)F)cc3)no2)n1,-54%,-13%,.,16µM*,23µM*,.
CC[C@@]12C(=O)N(c3ccc(C)cc3)C(=O)N1[C@H](c1ccc(Br)cc1)[C@@H]1C(=O)N(C(C)(C)C)C(=O)[C@@H]12,-2%,?,i,?,7.3µM*,?
OCCNc1nc(Nc2cccc(O)c2)nc2ccccc12,-2%,?,i,?,?,-38%
NS(=O)(=O)c1ccc(N2N=C(c3ccccc3)CC2c2ccccc2Cl)cc1 (centres undefined),-84%,?,i,-23%,-8%,?
Cc1cc2c(c(=O)o1)C(C(C)C)C(C#N)=C(N)O2 (centres undefined),-13%,-1%,i,-14%,-7%,4%
COc1ccc(-c2nnc(C3CCN(S(=O)(=O)c4ccccc4)CC3)o2)cc1,-27%,?,.,?,?,?
COc1ccc(C2=CC(=O)CCC2)cc1,-5%,-18%,i,1%,9%,31%
CNS(=O)(=O)c1ccc2nc(NC(=O)c3ccc(N4C(=O)CCC4=O)cc3)sc2c1,12%,-17%,i,21µM*,?,.
Cc1ccc(NC(=S)NCc2ccccc2)cc1[N+](=O)[O-],-30%,?,i,?,?,0%
CC(C)NCC(O)(c1ccc(Cl)cc1)c1ccc(Cl)cc1,-43%,?,i,21µM*,?,-30%
C=CCn1c(SCC(=O)N2CCOCC2)nc2c([nH]c3ccccc32)c1=O,-23%,?,?,?,?,1%
Cc1ccc(S(=O)(=O)N2[C@@H](c3ccc(Br)cc3)C(C(=O)O)=CC[C@H]2c2ccc(Cl)c(Cl)c2)cc1,-30%,?,i,-28%,-15%,-10%
Cc1c(/C=C(\C#N)C(=O)Nc2cccc(Cl)c2)c2ccccc2n1Cc1ccccc1Cl,2%,3%,i,?,?,-2%
COc1cccc(C(=O)Nc2ccc3nc(SCC(=O)N4CCOCC4)sc3c2)c1,0%,0%,.,13µM*,15µM*,.
SMILES,HepG2 tox,TGFb inhibitor,ATXN viability,TDP1 cell noCPT,TDP1 cell CPT,ATXN2 expr inh
CC(=O)Nc1ccc(NS(=O)(=O)c2ccc3c(c2)n(C)c(=O)n3C)cc1,8%,0%,i,-2%,-1%,13%
O=C(C=Cc1ccccc1Cl)c1ccccc1,-17%,-3%,i,16µM*,?,24%
CC(=O)N(Cc1ccccc1)Cc1cn(CCC#N)nc1-c1cccc([N+](=O)[O-])c1,9%,5%,i,-22%,8%,-3%
COC(=O)C[C@H]1c2cc(C(F)(F)F)ccc2S(=O)(=O)N1C(C)(C)C,-42%,?,i,?,?,2%
Cc1ccc(-c2c[n+](CC(=O)OCc3ccccc3)c3n2CCC3)cc1,-3%,6%,i,-27%,-17%,5%
CCC(Sc1ncc(S(=O)(=O)c2ccc(C)cc2)c(=O)[nH]1)C(=O)Nc1cc(C)ccc1C (centres undefined),-20%,-1%,i,.,.,11%
COc1cccc(NC(=O)C2(C)CCN2Cc2cccc(OC)c2F)c1 (centres undefined),-28%,-4%,?,21µM*,?,10%
O=C(c1cc2ccccc2oc1=O)N(Cc1ccco1)Cc1cccs1,-31%,3%,i,?,21µM*,5%
CCCCN(CC)C(=O)CSc1nc2c(sc3ccccc32)c(=O)n1CCc1ccccc1,-24%,18%,i,5.2µM*,?,7%
O=C(CSCn1nnc2c(=O)[nH]c(Cc3ccc(F)cc3)nc21)Nc1cccc(C(F)(F)F)c1,-7%,?,i,?,?,8%
CC(=O)n1cc([C@H]2C=C(C(=O)NCc3ccccc3)O[C@@H](OCc3ccc(CO)cc3)C2)c2ccccc21,-6%,?,?,3.3µM*,5.8µM*,-26%
Cc1cnc(-n2ncc(C(=O)NCCN3CCOCC3)c2C(C)C)nc1-c1ccc(F)cc1,.,.,i,-20%,0%,.
FC(F)(F)c1cc(CCN2CCNC[C@@H]2Cc2ccccc2)cc(C(F)(F)F)c1,-88%,?,.,?,21µM*,?
C#CCOCCOCCOCCNc1nc(N2CCN(C(=O)[C@H]([C@@H](C)CC)n3cc([C@@H](N)CC(C)C)nn3)CC2)nc(N2CCN(C(=O)[C@H]([C@@H](C)CC)n3cc([C@@H](N)CC(C)C)nn3)CC2)n1,11%,22%,i,?,15µM*,1%
CC1(C(=O)O)CCN1C(=O)c1ccccc1F (centres undefined),2%,4%,i,-7%,1%,4%
CCOc1ccc(NC(=O)CSc2nc(C)cc(C)n2)cc1,2%,2%,?,?,?,2%

# Source: PubChem BioAssay
